From PubChem BioAssay come the findings set out here.

Test [1] relates to Human papillomavirus type 1a protein E7 (residues 44-93). In words: HPV1a E7 fragment binders on microarrays, primary screen, biochemical, small-molecule microarray, residues 44-93, 635 nm fluorescence (AID 1108).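 Note: E7 fragment applied at 1 µg/mL in TBST for 1 h at 4 C; score combines spot fluorescence with its signal to noise ratio.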 As to conditions: small-molecule microarray binding, fluorescence 635 nm; higher = more signal.
Test [2] is described as follows: modulators of HCV replicon luciferase signal, primary screen, HCV replication inhibitor project, Huh7 cells, luciferase reporter (AID 1109).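 Note: huh7 hepatoma cells harbouring a luciferase neomycin HCV replicon reporter; luciferase luminescence as measure of HCV replicon replication; test concentration not given here.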 The conditions noted are these: 48 h, higher = more signal. A general note: In antiviral work, replicon cells carry a viral genome segment that copies itself.
Test [3] deals with Left-right determination factor 2 (Homo sapiens) (UniProt O00292). In words: LEFTY2 binders on small-molecule microarrays, primary screen, biochemical, small-molecule microarray, 635 nm fluorescence scan (AID 1110). As to conditions: LEFTY2 binding, higher = more signal.
Test [4] concerns the target Calmodulin-1 (Homo sapiens) (UniProt P0DP23). In words: CALM1 binders on microarrays, EGTA buffer, profiling panel, biochemical, small-molecule microarray, Cy5-labelled CALM1 (AID 1111).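 Note: labelled calmodulin applied in Tris saline Tween buffer holding calcium plus EGTA and DTT.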 As to conditions: Cy5-CALM1 binding fluorescence, higher = more signal.
Test [5] shares this target. In words: calcium-bound CALM1 binders on microarrays, profiling panel, artefact control for SMM control-protein annotation, biochemical, small-molecule microarray, Cy5-labelled CALM1, plus calcium (AID 1112).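 Note: score merges spot fluorescence with signal to noise from triplicate slides.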 The conditions noted are these: Cy5-CALM1 binding fluorescence, higher = more signal.
Test [6] in a line: small-molecule microarray binders of probe aWnt5a, primary screen, biochemical, biotinylated probe, 635/667 nm fluorescence (AID 1113).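 Note: score merges 667 nm fluorescence intensity with signal-to-noise per printed feature.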 As to conditions: higher = more signal.
Test [7] in a line: small-molecule microarray binders of probe aShh, primary screen, biochemical, biotinylated probe, 635/667 nm fluorescence (AID 1114).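 Note: probe is biotin-labelled aShh protein from a stem cell growth factor screen; measures binding of labelled protein to compounds printed on the slide; score merges feature fluorescence at 667 nm with signal-to-noise.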 As to conditions: higher = more signal.
The nature of test [8]: small-molecule microarray binders of probe aNog, primary screen, biochemical, biotinylated probe, 635/667 nm fluorescence (AID 1115).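 Note: probe is biotinylated aNog protein used at 0.15 µg/mL for 1 h at 4 C; z-score combines 667 nm fluorescence of each spot with its signal to noise.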 The conditions noted are these: higher = more signal.
In test [9] the target is Torsin-1A-interacting protein 1 (Homo sapiens) (UniProt Q5JTV8). Kind of test: LAP1 binders from COS7 cell lysate, primary screen, small-molecule microarray, 635/667 nm fluorescence (AID 1116). As to conditions: COS7-hLAP1 lysate binding, 635 nm fluorescence, higher = more signal.
For test [10], the target named is Alpha-bungarotoxin (Bungarus multicinctus) (UniProt P60615). Kind of test: alpha-bungarotoxin binders on microarray, profiling panel, artefact control for SMM control protein annotation, biochemical, small-molecule microarray, Alexa647 label, 635/667 nm fluorescence (AID 1117). As to conditions: alpha-BTX-A647 binding fluorescence, higher = more signal.
A further test deals with Albumin (Bos taurus) (UniProt P02769). In words: bovine serum albumin binders on microarray, profiling panel, artefact control for SMM control protein annotation, biochemical, small-molecule microarray, Alexa647 label, 635/667 nm fluorescence (AID 1118).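 Note: score merges 667 nm emission intensity and signal-to-noise per printed compound spot.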 The conditions noted are these: BSA-A647 binding, fluorescence 635 nm, higher = more signal.
A short description of test [11]: small-molecule microarray binders of probe aXIP, primary screen, biochemical, NeuroSMM set, 635/667 nm fluorescence (AID 1119).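 Note: probe is the protein aXip251-270 applied at 1 µg/mL to compound-printed slides; binding of probe to printed compounds measured as 667 nm fluorescence plus signal to noise.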 As to conditions: higher = more signal, called active from +8 up or from −8 down.
Test [12] can be described thus: small-molecule binders of probe aNOTCH3, primary screen, biochemical, small-molecule microarray, 635/667 nm fluorescence (AID 1120).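 Note: probe is a biotin-tagged antibody raised against NOTCH3 rather than NOTCH3 protein; score merges spot fluorescence near 667 nm with spot signal to noise.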 As to conditions: higher = more signal.
Test [13] is described as follows: small-molecule binders of probe aNOTCH2, primary screen, biochemical, small-molecule microarray, 635/667 nm fluorescence (AID 1121).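 Note: score merges feature fluorescence read at 667 nm with its signal to noise.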 The conditions noted are these: higher = more signal.
The target of test [14] is Carbonic anhydrase 2 (Homo sapiens) (UniProt P00918). Kind of test: CAII small-molecule binders, profiling panel, biochemical, small-molecule microarray, Alexa647-labelled CAII (AID 1122). The conditions noted are these: CAII-A647 binding fluorescence, higher = more signal.
Test [15] is described as follows: COS7 lysate on small-molecule microarray, probe aHis, 635 nm (AID 1123).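 Note: z-score combines 667nm fluorescence intensity with signal-to-noise per printed compound spot.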 As to conditions: COS7 cell lysate, fluorescence, higher = more signal.
A short description of test [16]: compound binding in COS7 lysate, probe aLAP1, primary screen, cell lysate, small-molecule microarray (AID 1124).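 Note: lysate comes from COS7 cells expressing LAP1 and is applied at 0.3 µg/mL; score merges spot fluorescence near 667 nm with signal-to-noise over triplicate slides.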 As to conditions: probe aLAP1, fluorescence, higher = more signal.
The subject of a further test is Sam68 (KHDRBS1). In words: Sam68 small-molecule binders, primary screen, biochemical, small-molecule microarray, 635 nm fluorescence (AID 1125).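 Note: score merges 667 nm channel intensity with signal to noise over triplicate slides.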 The conditions noted are these: small-molecule microarray binding, higher = more signal.
In test [17] the test system is Chordin-like protein 2 (CHRDL2). In words: CHRDL2 small-molecule binders, primary screen, biochemical, small-molecule microarray, 635 nm fluorescence (AID 1126).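 Note: printed compound slides probed with Chrdl2 protein at 4 µg/mL for 1 h at 4 C; score merges 667 nm emission intensity with signal to noise over three replicate slides.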 As to conditions: small-molecule microarray binding, fluorescence 635 nm; higher = more signal.
Test [18] deals with Concanavalin-A (Canavalia ensiformis) (UniProt P02866). Kind of test: ConA small-molecule binders, primary screen, artefact control for SMM control protein annotation, biochemical, small-molecule microarray, Alexa647 label, 635 nm (AID 1127).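 Note: z combines 667 nm emission intensity with signal-to-noise across three replicate slides.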 The conditions noted are these: ConA-A647 binding fluorescence, higher = more signal.

Structures are written as SMILES. Calls of active or inactive are those of the source.

Sequence of Albumin (Bos taurus) (P02769 whole entry, looked up): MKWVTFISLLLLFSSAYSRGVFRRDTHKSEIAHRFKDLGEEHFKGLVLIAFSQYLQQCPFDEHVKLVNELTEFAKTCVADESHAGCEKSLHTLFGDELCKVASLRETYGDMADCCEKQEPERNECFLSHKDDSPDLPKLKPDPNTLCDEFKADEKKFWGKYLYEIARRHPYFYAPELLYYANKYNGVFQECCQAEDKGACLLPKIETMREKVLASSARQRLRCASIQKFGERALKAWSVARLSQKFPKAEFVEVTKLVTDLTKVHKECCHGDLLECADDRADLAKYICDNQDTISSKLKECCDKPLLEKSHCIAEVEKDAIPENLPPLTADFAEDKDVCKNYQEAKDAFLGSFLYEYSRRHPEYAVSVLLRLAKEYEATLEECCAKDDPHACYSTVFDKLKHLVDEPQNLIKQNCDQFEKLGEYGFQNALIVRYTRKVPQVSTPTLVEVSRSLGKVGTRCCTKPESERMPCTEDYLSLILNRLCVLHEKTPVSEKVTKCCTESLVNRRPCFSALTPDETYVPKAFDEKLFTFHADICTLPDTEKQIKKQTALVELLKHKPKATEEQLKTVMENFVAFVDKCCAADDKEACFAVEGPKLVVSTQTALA
Sequence of Left-right determination factor 2 (Homo sapiens) (O00292 whole entry, looked up): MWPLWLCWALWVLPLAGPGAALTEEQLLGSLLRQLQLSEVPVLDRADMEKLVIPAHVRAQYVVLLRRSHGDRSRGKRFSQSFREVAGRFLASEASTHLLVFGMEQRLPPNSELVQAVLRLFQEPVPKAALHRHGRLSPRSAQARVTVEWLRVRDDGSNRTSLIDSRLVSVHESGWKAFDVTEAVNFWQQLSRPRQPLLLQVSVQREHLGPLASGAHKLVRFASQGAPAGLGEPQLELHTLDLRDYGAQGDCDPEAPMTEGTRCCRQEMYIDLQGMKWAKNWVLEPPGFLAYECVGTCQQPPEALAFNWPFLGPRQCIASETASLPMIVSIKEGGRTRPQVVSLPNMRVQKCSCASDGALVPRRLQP
Sequence of Torsin-1A-interacting protein 1 (Homo sapiens) (Q5JTV8 whole entry, looked up): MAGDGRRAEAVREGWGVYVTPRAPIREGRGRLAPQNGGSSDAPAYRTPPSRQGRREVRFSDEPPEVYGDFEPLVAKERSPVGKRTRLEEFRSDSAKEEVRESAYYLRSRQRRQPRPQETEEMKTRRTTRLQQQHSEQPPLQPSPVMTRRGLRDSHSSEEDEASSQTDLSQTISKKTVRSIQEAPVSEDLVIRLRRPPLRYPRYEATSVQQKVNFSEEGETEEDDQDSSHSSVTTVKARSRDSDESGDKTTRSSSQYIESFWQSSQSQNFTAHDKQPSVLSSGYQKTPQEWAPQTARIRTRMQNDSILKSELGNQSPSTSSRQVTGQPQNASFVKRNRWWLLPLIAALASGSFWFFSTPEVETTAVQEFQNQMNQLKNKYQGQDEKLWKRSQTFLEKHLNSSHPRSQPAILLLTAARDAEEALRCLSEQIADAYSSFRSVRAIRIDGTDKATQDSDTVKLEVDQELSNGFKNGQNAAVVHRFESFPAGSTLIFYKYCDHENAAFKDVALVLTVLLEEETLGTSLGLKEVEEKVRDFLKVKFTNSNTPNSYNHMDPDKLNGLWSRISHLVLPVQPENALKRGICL
Sequence of Alpha-bungarotoxin (Bungarus multicinctus) (P60615 whole entry, looked up): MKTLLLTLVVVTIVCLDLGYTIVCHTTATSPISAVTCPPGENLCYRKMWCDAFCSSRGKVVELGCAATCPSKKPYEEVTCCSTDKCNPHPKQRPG
Sequence of Concanavalin-A (Canavalia ensiformis) (P02866 whole entry, looked up): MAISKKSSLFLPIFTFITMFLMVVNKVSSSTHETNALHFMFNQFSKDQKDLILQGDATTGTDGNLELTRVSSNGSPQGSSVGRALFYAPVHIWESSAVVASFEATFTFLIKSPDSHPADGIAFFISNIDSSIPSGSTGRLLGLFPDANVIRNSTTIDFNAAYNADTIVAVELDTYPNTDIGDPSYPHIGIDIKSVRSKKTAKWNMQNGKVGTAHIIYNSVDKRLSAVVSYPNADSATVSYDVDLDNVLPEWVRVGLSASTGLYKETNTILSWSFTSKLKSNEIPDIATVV

Consider `CC1C=C(CCCO)C=C(C(=O)OCCS(C)(=O)=O)C(C(=O)OCCS(C)(=O)=O)=CN1Cc1cccc(OC(F)(F)F)c1` (stereo not given), for which the composite z-score in [1] is 1.11; in [3] it was -0.152; in test [4], 1.7; in [5], 1.09; in test [6], 0.027; in test [7], 0.481. Also, the composite z-score in test [8] was determined as 1.27; in test [9], 2.99; in test [10], 0.761; with Albumin (Bos taurus), 1.03; in [12], 0.0929; in test [13] it was 0.0231. For the same molecule, the composite z-score was 0.749 in test [14]; 2.22 in test [15]; 1.11 in test [16]; 1.21 in the test with Sam68 (KHDRBS1); -0.815 in test [17]; 1.08 in test [18]. In test [2], this molecule came in with a z-score of -1.82. The composite Z-score in test [11] was -0.115 (inactive).
In the case of `C=CCC(OC(C)=O)[C@@H]1[C@@H](N(Cc2ccc(-c3ccccc3)cc2)C(=O)Cc2ccc(OC)cc2)c2cc(OCCCO)ccc2N1C(=O)c1ccc(-c2ccccc2)cc1` (stereo not given in full), the composite z-score in [1] was -0.354; in [3] it was 0.265; in [4], 0.36; in test [5], 0.807; in test [6], -0.0718; in [7] it was -0.229. The composite z-score is -0.174 in test [8]; 0.609 in test [9]; 0.544 in test [10]; -0.146 with Albumin (Bos taurus); 0.268 in test [12]; 0.0224 in test [13]. Further, the composite z-score in test [14] was 0.204; in test [15] it was -0.0315; in [16], 0.394; in the test on Sam68 (KHDRBS1) it was -0.323; in test [17], 0.268; in test [18], -0.781. The molecule further returned a z-score in test [2] of 0.257. In [11], the composite Z-score was -0.427 (inactive).
Take `CC(=O)NCCCC[C@@H]1NC(=O)[C@H]2C[C@@H](C(=O)NCCCCCN)[C@@H](c3cccc(OCCO)c3)N2C1=O`: the composite z-score was 0.783 in test [1]; 0.0306 in test [3]; 1.27 in test [4]; 1.35 in test [5]; -0.0403 in test [6]; -0.0119 in [7]. For the same molecule, the composite z-score in test [8] was -0.392; in test [9] it was 0.718; in [10] it was 1.82; in the test with Albumin (Bos taurus), 0.796; in [12], 0.0493; in test [13] it was -0.0878. For the same molecule, the composite z-score was found to be 0.715 in test [14]; 0.898 in [15]; 0.2 in test [16]; 0.993 with Sam68 (KHDRBS1); 0.218 in test [17]; 1.2 in [18]. Also, in test [2], the z-score amounted to 0.572. Besides, the composite Z-score in test [11] is -0.306 (inactive).
For `CC[C@@H]1[C@@H]2C3C(=O)N(CC)C(=O)C3CC(=O)[C@@H]2[C@H](c2ccc(C)cc2)N1S(=O)(=O)c1ccc(C)cc1` (stereo not given in full), the composite z-score was 1.42 in [1]; 0.336 in test [3]; 0.742 in [4]; 0.409 in test [5]; -0.0761 in [6]; 0.232 in [7]. The composite z-score is -0.546 in test [8]; 1.22 in test [9]; 0.564 in [10]; 0.701 with Albumin (Bos taurus); 0.0077 in test [12]; 0.131 in [13]. The composite z-score in test [14] is 0.749; in test [15] it was 2.61; in test [16], 1.64; in the test with Sam68 (KHDRBS1), 1.34; in test [17], -0.337; in [18] it was 0.876. The same molecule gave a z-score in [2] of -1.64. In addition, the composite Z-score in [11] was -0.304 (inactive).
On to `C[N+](C)(C)CCCCCCNC(=O)[C@H]1C[C@H]2C(=O)N3CCC[C@H]3C(=O)N2[C@H]1c1cccc(OCCO)c1`, for which the composite z-score in test [1] is 0.809; in [3], 1.46; in test [4], -0.205; in [5], -1.14; in test [6] it was -0.135; in test [7], 0.171. The composite z-score in test [8] is -0.381; in [9], 1.67; in test [10] it was 0.0895; in the test with Albumin (Bos taurus), -0.564; in test [12], 0.398; in test [13], -0.0135. In addition, the composite z-score is 0.662 in [14]; 1.73 in [15]; 0.787 in test [16]; 0.976 in the test with Sam68 (KHDRBS1); 1.03 in test [17]; 1.15 in test [18]. The same molecule registered a z-score in test [2] of 0.609. The composite Z-score in [11] was 0.491 (inactive).
